Source: PubChem BioAssay (NCATS)
Results filed as inconclusive are left out. Activity calls are given as the source filed them. Calls come from the whole dose curve; as a rule, active = well fitted inhibition curve with a large enough effect; inconclusive = small, poorly fitted or top-dose-only effect; inactive = no such curve, though single readings can be large or run the other way.

Assay: Primary qHTS for small molecule stabilizers of the endoplasmic reticulum resident proteome: Secreted ER Calcium Modulated Protein (SERCaMP) assay (AID 1508630)
Details: SH-SY5Y GLuc-SERCaMP (Gaussia luciferase released on ER calcium loss) secretion, thapsigargin, luminescence; series mostly up to 38.4 µM; activity change, negative = inhibition: at the top concentration
Procedure, shortened: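 GLuc-SERCaMP-expressing SH-SY5Y cells, pretreated 16 h with compound, are challenged with thapsigargin to empty ER calcium stores; after 4 h, coelenterazine is added directly to the medium and luminescence is imaged.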
% is set by controls: 0 for no effect and ±100 for the full control effect; potency is the fitted concentration of half-maximal effect.

SMILES | activity change, negative = inhibition | Potency
Cc1ccc2c(c1)C(=O)[C@]1(O)CCN(c3ccccc3)C1=N2 | 77.2% (inactive) | 
COc1cc(F)c(C(C)C)cc1-c1ccc(C(F)(F)F)cc1CN1C(=O)O[C@H](c2cc(C(F)(F)F)cc(C(F)(F)F)c2)[C@@H]1C | 113% (inactive) | 
CCCCCCCCCCCCCCCC(=O)O[C@H]1[C@@H](O)[C@@H](O)[C@@H]([C@H](NC(=O)[C@@H]2C[C@@H](CCC)CN2C)[C@H](C)Cl)O[C@@H]1SC | 148% (inactive) | 
CCC(=O)NCC[C@@H]1CCc2ccc3c(c21)CCO3 | 113% (inactive) | 
CN(C)CC[C@H](CSc1ccccc1)Nc1ccc(S(=O)(=O)NC(=O)c2ccc(N3CCN(Cc4ccccc4-c4ccc(Cl)cc4)CC3)cc2)cc1[N+](=O)[O-] | 383% (inactive) | 
N[C@@H](CC(=O)N1CCn2c(nnc2C(F)(F)F)C1)Cc1cc(F)c(F)cc1F | 83.3% (inactive) | 
CC[C@@H]([C@H](C)O)n1ncn(-c2ccc(N3CCN(c4ccc(OCC5CO[C@@](Cn6cncn6)(c6ccc(F)cc6F)C5)cc4)CC3)cc2)c1=O (stereo partly drawn) | 38.3% (inactive) | 
CN(C)c1ccccc1CN1CCCN(Cc2ccccc2N(C)C)C1c1ccncc1 | 246% (inactive) | 
Cc1ccc(S(=O)(=O)OCC(=O)Nc2ccc(C(=O)O)c(O)c2)cc1 | -10.8% (inactive) | 
O=C(O)Cc1cccc(OCCCN(Cc2cccc(C(F)(F)F)c2Cl)CC(c2ccccc2)c2ccccc2)c1 |  | inactive
COC(=O)[C@H](c1ccccc1Cl)N1CCc2sccc2C1 | 141% (inactive) | 
CN1CCN(c2ncc(-c3cc(Cl)cc(Cl)c3Cl)c(N)n2)CC1 | 27.6% (inactive) | 
CC1CNc2c(cccc2S(=O)(=O)N[C@@H](CCCN=C(N)N)C(=O)N2CC[C@@H](C)C[C@@H]2C(=O)O)C1 (stereo partly drawn) | 245% (inactive) | 
COc1cc2c(cc1OC)CC(=O)N(CCCN(C)C[C@H]1Cc3cc(OC)c(OC)cc31)CC2 | 133% (inactive) | 
COc1ccc(-c2oc3c(CC=C(C)C)c(O)cc(O)c3c(=O)c2O)cc1 | 254% (inactive) | 
Cc1nc(NC(=O)N2CCC[C@@H]2C(N)=O)sc1-c1csc(C(C)(C)C)n1 | 71.3% (inactive) | 
O=c1cc(-c2ccc(O)c(O)c2)oc2cc(O)cc(O)c12 | 332% (inactive) | 
CC(C)C[C@@H](N)[C@H](O)C(=O)N[C@H](C(=O)N[C@H](C(=O)N[C@@H](CC(=O)O)C(=O)O)C(C)C)C(C)C | 76.8% (inactive) | 
COc1cc2nccc(Oc3ccc(NC(=O)Nc4cc(C)on4)c(Cl)c3)c2cc1OC | 33.8% (inactive) | 

SMILES | activity change, negative = inhibition | Potency
CN(C(Cc1ccc(OS(=O)(=O)c2cccc3cnccc23)cc1)C(=O)N1CCN(c2ccccc2)CC1)S(=O)(=O)c1cccc2cnccc12 (stereo not drawn) |  | 11.9 µM (active)
COc1cc([C@@H]2c3cc4c(cc3[C@@H](O[C@@H]3O[C@@H]5CO[C@@H](C)O[C@@H]5[C@H](O)[C@@H]3O)[C@H]3COC(=O)[C@H]23)OCO4)cc(OC)c1O |  | inactive
Cc1ccc2c(=O)c3cccc(CC(=O)O)c3oc2c1C | 7.82% (inactive) | 
CCCCOCCOc1nc(-c2ccc(C(=O)O)c(F)c2)sc1C | 47.8% (inactive) | 
NCc1c[nH]c(=S)n1[C@H]1CCc2c(F)cc(F)cc2C1 | -27.6% (inactive) | 
CCOC(=O)[C@@H](N)CCC(=O)N[C@@H](CSCc1ccccc1)C(=O)N[C@@H](C(=O)OCC)c1ccccc1 | 15.7% (inactive) | 
CCC(C)SSc1ncc[nH]1 (stereo not drawn) | 2.2% (inactive) | 
NC(=O)c1ccc(N(C(N)=O)c2c(F)cccc2F)nc1-c1ccc(F)cc1F | 0% (inactive) | 
NC1(C(=O)N[C@@H](CCO)c2ccc(Cl)cc2)CCN(c2ncnc3[nH]ccc23)CC1 | 51.3% (inactive) | 
COc1cc2ncn(-c3cc(OCc4ccccc4S(C)(=O)=O)c(C#N)s3)c2cc1OC | 0% (inactive) | 
CCC[C@H](N[C@@H](C)C(=O)N1[C@@H]2CCCC[C@H]2C[C@H]1C(=O)O)C(=O)OCC | 0% (inactive) | 
O=C1CCCC(=O)C1C(=O)c1ccc(C(F)(F)F)cc1[N+](=O)[O-] | 33.8% (inactive) | 
COc1cc2nccc(Oc3ccc(NC(=O)Nc4ccc(F)cc4F)c(F)c3)c2cc1OC |  | inactive
CC[C@H](C=C[C@@H](C)[C@H]1CC[C@H]2[C@@H]3CC=C4C[C@@H](O)CC[C@]4(C)[C@@H]3CC[C@]12C)C(C)C | 90.8% [at 21.6 µM] (inactive) | 
CC(=O)NCCC(=O)N[C@@H](CCC(N)=O)C(=O)N[C@@H](CO)C(=O)N[C@@H](CCC(N)=O)C(=O)N[C@@H](CCC(N)=O)C(=O)N[C@H](C(=O)N[C@@H](Cc1ccccc1)C(=O)N[C@]1(C)CCCCCCC=CCCC[C@@](C)(C(=O)N[C@@H](CCC(N)=O)C(=O)N[C@@H](CC(N)=O)C(N)=O)NC(=O)[C@H](CC(C)C)NC(=O)[C@H](CC(C)C)NC(=O)[C@@H](CCCNC(=N)N)NC(=O)[C@H](Cc2c[nH]c3ccccc23)NC(=O)[C@H](CC(C)C)NC(=O)[C@H](CC(N)=O)NC1=O)[C@H](C)O | 88.5% (inactive) | 
CC[C@H](C)n1cc(C)c2c(C(=O)NCc3c(C)cc(C)[nH]c3=O)cc(-c3ccc(N4CCNCC4)nc3)cc21 | 120% (inactive) | 
OC1CCC(Nc2ncc3nc(Nc4c(F)cc(F)cc4F)n([C@@H]4CCOC4)c3n2)CC1 (stereo partly drawn) | 25.7% (inactive) | 
COc1c(C)cnc(Cn2cnc3c(Cl)nc(N)nc32)c1C | 0% (inactive) | 
CCOC(=O)c1c(CSc2ccccc2)n(C)c2cc(Br)c(O)c(CN(C)C)c12 | -28.6% (inactive) | 
